Screening data: PubChem BioAssay, National Center for Advancing Translational Sciences (NCATS)
An excerpt weighted towards active compounds, which were near 8% of everything screened.
SW480 rerep: A quantitative high throughput screen for small molecules that induce DNA re-replication in SW480 colon adenocarcinoma cells. SW480 DNA re-replication, Hoechst DNA content imaging, 48 h. Potency, µM (highest dose often 46.1 µM), inactives show top-dose re-replication activation, usual class: activators. 340,000 tested, 1.8% active. AID 624297, 2012; note: % of control where 0% means no effect; nearly all actives have a fitted effect of over 55% in size
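Image-based DNA-content assay: after two days of treatment, nuclei were labelled with the DNA dye Hoechst and imaged, and hits were compounds raising the count of nuclei showing high fluorescence intensity.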
KB-3-1 cytotox: qHTS assay for MDR1-selective chemotherapeutics: Primary screen using the parental adenocarcinoma cell KB-3-1. AID 1347075, 2019. 400,000 tested, 1.4% active. KB-3-1 viability, CellTiter-Glo ATP luminescence, 72 h. Potency, µM (titrated, usually from 46.1 µM), most hits filed as cytotoxic; note: % is set by controls: 0 for no effect and ±100 for the full control effect; nearly all actives have a fitted effect of over 60% in size
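Screening of KB-3-1 cells (DMEM, 10% FBS, phenol-red free) ran from lowest to highest compound concentration; after 72 h at 37 °C viability was read luminescently and curves fitted.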
KB-V1 MDR tox: qHTS assay for MDR1-selective chemotherapeutics: Primary screen using the drug-selected MDR subline cells KB-V1 | KB-V1 MDR cells viability, CellTiter-Glo, 72 h | Potency, µM (top dose mostly 46.1 µM), actives largely listed as cytotoxic | 400,000 tested, 3.4% active | AID 1347076, 2019; note: % is set by controls: 0 for no effect and ±100 for the full control effect; nearly all actives have a fitted effect of over 60% in size
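Drug-selected KB-V1 cells, grown in DMEM lacking phenol red with 10% FBS, receive compound titrations; after three days at 37 degrees C, surviving cell ATP is quantified by CellTiter-Glo luminescence and responses normalized and curve-fitted.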
MCF10A rerep: A quantitative high throughput screen for small molecules that induce DNA re-replication in MCF 10a normal breast cells. MCF 10A DNA re-replication, Hoechst nuclear intensity, 48 h. Potency, µM (top dose mostly 46.1 µM), for inactives: top-dose activity, positive = re-replication, most hits filed as activators. 350,000 tested, 2.9% active. AID 624296, 2012; note: % of control where 0% means no effect; nearly all actives have a fitted effect of over 50% in size
HT1080 IDH1KD tx: qHTS for induction of synthetic lethality in tumor cells producing 2HG: qHTS for the HT-1080-IDH1KD cell line | HT-1080 IDH1 knockdown viability, ATP luminescence, 48 h | Potency, µM (top dose mostly 46.1 µM), inactives show top-dose activity, negative = toxicity, actives largely listed as cytotoxic | 360,000 tested, 2% active | AID 686971, 2013;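 note: 0% = DMSO wells and -100% = cell-free medium wells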
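Cytotoxicity counter-line: IDH1KD HT-1080, 48 h, CellTiter-Glo. Curves classed by r2, magnitude and activity.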
HT1080-NT tox: qHTS for induction of synthetic lethality in tumor cells producing 2HG: qHTS for the HT-1080-NT fibrosarcoma cell line. HT-1080-NT fibrosarcoma viability, CellTiter-Glo ATP luminescence, 48 h. Potency, µM (highest dose often 46.1 µM), without a hit: at the highest dose activity, negative = less viability, usual class: cytotoxic. 360,000 tested, 1.6% active. AID 686970, 2013;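 note: NT is the 2HG producing partner of a matched IDH1 knockdown line; 0% = DMSO-treated cells and -100% = media-only wells without cells; nearly all actives have a fitted effect of over 55% in size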
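Toxicity toward the 2HG-producing NT line was scored as %Activity, normalised to DMSO and no-cell wells, from CellTiter-Glo luminescence after 48 hours' treatment.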
Numbers without * were called inactive; i = inactive; u = inconclusive; x = not tested or not shown; [ ] = another dose, or the depositor's remark. Calls come from the whole dose curve; as a rule, active = well fitted curve in the direction sought with a large enough effect; inconclusive = small, poorly fitted or top-dose-only effect, or another doubt; inactive = no such curve, though single readings can be large; an effect the other way counts as inactive or inconclusive. Potency is the fitted concentration of half-maximal effect.

SMILES | SW480 rerep | KB-3-1 cytotox | KB-V1 MDR tox | MCF10A rerep | HT1080 IDH1KD tx | HT1080-NT tox
COc1ccc(-c2cc3ccc(O)cc3oc2=O)cc1OC | 10.3µM* | i | i | u | u | u
Cc1ccc(NC2=CC(=O)CC(c3ccc(Cl)cc3)C2)cc1 (centres undefined) | 9.5% | i | u | 25.1% | -4.9% | -5.4%
CCOc1ccccc1NC(=O)CSc1nc2nc(-c3cccs3)cc(C(F)(F)F)c2c(=O)[nH]1 | -4.4% | i | i | 16.4µM* | u | u
ClCc1nc2ccccc2c2ccccc12 | 18.4µM* | u | u | u | 18.4µM* | 5.8µM*
O=C(Nc1ncc(Cc2cccc(Cl)c2)s1)C1=NCCN1 | 8.1% | i | i | -2.9% | 0.0% | 20µM*
COc1ccc(-c2cc3nc(C)cc(-c4ccc(OC)cc4)n3n2)cc1 | u | i | i | 11.6µM* | -16.3% | 0.0%
CC1=CCC(Cc2nc3ccccc3o2)C1(C)C (centres undefined) | 2.6% | i | i | 7.9% | 5.8% | 5.4%
COc1cc(SC)ccc1C(=O)Nc1ccc2c(c1)OCCO2 | 23.6% | i | u | u | u | 1.78µM*
CC(O)CNCc1ccc(-c2ccccc2)cc1 (centres undefined) | u | i | i | u | -23.4% | -28.7%
Cc1nn(-c2ccc(F)cc2)c(-n2cccc2)c1C(=O)N1CCN(c2ccc(F)cc2)CC1 | x | u | 16.4µM* | x | x | x
COc1cc(C(=O)Nc2ccc(S(=O)(=O)Nc3nccc(C)n3)cc2)cc(OC)c1OC | -8.0% | i | i | u | 0.4% | -1.3%
Cc1ccc2c(CNC3CCCC3)c(C(=O)O)n(Cc3ccc(F)cc3)c2c1 | x | i | i | x | x | x
O=C1CCC[C@@H]2CC(Nc3ccccc3)C[C@@H]3CCN1[C@H]23 (some centres undefined) | x | i | i | x | x | x
O=C1CC(/C=C/c2ccco2)=Nc2ccccc2N1 | 5.9% | i | i | 3.6% | 0.1% | 1.3%
O=S(=O)(c1ccc(OC(F)(F)F)cc1)N1CCC(O)(c2cccc(C(F)(F)F)c2)CC1 | -2.3% | i | i | 14.4% | -0.2% | -24.3%
COc1ccccc1C(=O)N1CCN(c2ccc(N3CCOCC3)nn2)CC1 | -5.5% | u | i | 14.8% | -3.8% | -8.5%
CNC(=O)c1[nH]nc2c1CCc1cc(OC)ccc1-2 | u | i | i | 1.5% | -1.6% | 21.1%
O=C(NNc1ccc(Cl)cc1)c1cccs1 | 29.1% | i | i | u | 6.51µM* | 4.61µM*
O=C(O)/C=C/c1cn(-c2ccccc2)nc1-c1ccc2c(c1)OCCO2 | -0.2% | i | i | 0.0% | -10.0% | -6.2%
Cc1ccc2c(c1)CCCN2C(=O)c1ccncc1 | -2.3% | i | i | -6.0% | -12.4% | -16.5%
CC1(C)Cc2c(ccc3ccccc23)/C(=C/C#N)N1 | 10.9% | i | i | u | u | -28.5%
O=C(CCC1CCCC1)Nc1cc(C(F)(F)F)ccc1N1CCOCC1 | 3.66µM* | i | i | -8.5% | 10.8% | 0.4%
COC1(OC)C=CC(=O)C=C1NC(=O)c1ccccc1OC(C)=O | u | u | u | 4.11µM* | x | x
